From PubChem BioAssay (NCI)
About 83,000 compounds went through this panel and 20% of them were active in at least one assay; those are over-represented in the sample as a whole.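 Negative percent growth values reflect cell death: -40 means 40% of the cells present at the start died, and -100 means all died.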 Active and inactive are the calls of the source. Rule for the calls: active = growth percent below 10; inactive = the rest.

Key:
Test in all cases: NCI-60 one-dose screen, 48 h (100 = growth as untreated, 0 = no growth, -100 = all killed)
Details in all cases: 10 µM
RPMI-8226 leukemia = test system: RPMI-8226 leukemia
OVCAR-8 ovarian = test system: OVCAR-8 ovarian
OVCAR-5 ovarian = test system: OVCAR-5 ovarian
OVCAR-4 ovarian = test system: OVCAR-4 ovarian
SK-OV-3 ovarian = test system: SK-OV-3 ovarian
IGROV1 ovarian = test system: IGROV1 ovarian
OVCAR-3 ovarian = test system: OVCAR-3 ovarian
HS 578T breast = test system: HS 578T breast
NCI/ADR-RES ovarian = test system: NCI/ADR-RES ovarian

Measured: growth

O=C(Cc1ccc(OCc2ccccc2)cc1)NCc1ccc2c(c1)OCO2
inactive: RPMI-8226 leukemia 67.7% | OVCAR-8 ovarian 91.1% | OVCAR-5 ovarian 110% | OVCAR-4 ovarian 107% | SK-OV-3 ovarian 82.4% | IGROV1 ovarian 60.4% | OVCAR-3 ovarian 58.9% | HS 578T breast 69.8% | NCI/ADR-RES ovarian 47.8%

O=C(CCNNC(=O)c1ccncc1)NCc1ccccc1
inactive: RPMI-8226 leukemia 87.2% | OVCAR-8 ovarian 100% | OVCAR-5 ovarian 105% | OVCAR-4 ovarian 96.3% | SK-OV-3 ovarian 104% | IGROV1 ovarian 92.3% | OVCAR-3 ovarian 102% | NCI/ADR-RES ovarian 96.5%

COc1cc(CCN=Cc2ccccc2O)c([N+](=O)[O-])cc1OC
inactive: RPMI-8226 leukemia 105% | OVCAR-8 ovarian 107% | OVCAR-5 ovarian 101% | OVCAR-4 ovarian 120% | SK-OV-3 ovarian 108% | IGROV1 ovarian 96.5% | HS 578T breast 114% | NCI/ADR-RES ovarian 103%

CC1CCC(C(=O)O)N1 (centres undefined)
inactive: RPMI-8226 leukemia 105% | OVCAR-8 ovarian 112% | OVCAR-5 ovarian 91.5% | OVCAR-4 ovarian 99% | SK-OV-3 ovarian 94.2% | IGROV1 ovarian 101% | OVCAR-3 ovarian 109% | HS 578T breast 106% | NCI/ADR-RES ovarian 93%

COc1ccc2c(c1)CCc1c-2n[nH]c1-c1[nH]nc2c1CCc1cc(OC)ccc1-2
inactive: RPMI-8226 leukemia 61.2% | OVCAR-8 ovarian 84.7% | OVCAR-5 ovarian 89.6% | OVCAR-4 ovarian 77.3% | SK-OV-3 ovarian 77% | IGROV1 ovarian 62.4% | HS 578T breast 48.7% | NCI/ADR-RES ovarian 33.9%

O=C1OC(=O)C2C1C1(Cl)C(Cl)=C(Cl)C2(Cl)C2C(=O)OC(=O)C21 (centres undefined)
inactive: RPMI-8226 leukemia 96.4% | OVCAR-8 ovarian 100% | OVCAR-5 ovarian 106% | OVCAR-4 ovarian 101% | SK-OV-3 ovarian 102% | IGROV1 ovarian 109% | OVCAR-3 ovarian 112% | HS 578T breast 113% | NCI/ADR-RES ovarian 108%

COc1ccc(/C=C/c2cccc[n+]2C)cc1
inactive: RPMI-8226 leukemia 90.3% | OVCAR-8 ovarian 105% | OVCAR-5 ovarian 95.8% | OVCAR-4 ovarian 107% | SK-OV-3 ovarian 78.8% | IGROV1 ovarian 85.3% | OVCAR-3 ovarian 103% | HS 578T breast 119% | NCI/ADR-RES ovarian 103%

COC(=O)c1ccccc1Br
inactive: RPMI-8226 leukemia 104% | OVCAR-8 ovarian 105% | OVCAR-5 ovarian 82.2% | OVCAR-4 ovarian 103% | SK-OV-3 ovarian 107% | IGROV1 ovarian 108% | OVCAR-3 ovarian 106% | HS 578T breast 113% | NCI/ADR-RES ovarian 100%

NCC(=O)CCC(=O)O
inactive: RPMI-8226 leukemia 118% | OVCAR-8 ovarian 104% | OVCAR-5 ovarian 120% | OVCAR-4 ovarian 98% | SK-OV-3 ovarian 99.8% | IGROV1 ovarian 112% | OVCAR-3 ovarian 111% | HS 578T breast 108% | NCI/ADR-RES ovarian 107%

CCS(=O)(=O)CCCl
inactive: RPMI-8226 leukemia 101% | OVCAR-8 ovarian 104% | OVCAR-5 ovarian 105% | OVCAR-4 ovarian 101% | SK-OV-3 ovarian 104% | IGROV1 ovarian 107% | OVCAR-3 ovarian 116% | HS 578T breast 96.4% | NCI/ADR-RES ovarian 105%

Oc1ccc(O)cc1
inactive: RPMI-8226 leukemia 67.6% | OVCAR-8 ovarian 94.6% | OVCAR-5 ovarian 123% | OVCAR-4 ovarian 105% | SK-OV-3 ovarian 114% | IGROV1 ovarian 108% | OVCAR-3 ovarian 109% | HS 578T breast 104% | NCI/ADR-RES ovarian 92.4%

c1csc(-c2cc(-c3cc(-c4cccs4)[nH]n3)n[nH]2)c1
inactive: RPMI-8226 leukemia 94.6% | OVCAR-8 ovarian 104% | OVCAR-5 ovarian 104% | OVCAR-4 ovarian 101% | SK-OV-3 ovarian 97% | IGROV1 ovarian 89.3% | OVCAR-3 ovarian 118% | HS 578T breast 74.6% | NCI/ADR-RES ovarian 99.5%

CCCCNC(=O)C(=O)NCCCC
inactive: RPMI-8226 leukemia 106% | OVCAR-8 ovarian 105% | OVCAR-5 ovarian 113% | SK-OV-3 ovarian 123% | IGROV1 ovarian 113% | OVCAR-3 ovarian 108% | HS 578T breast 96.6% | NCI/ADR-RES ovarian 104%

COC(=O)Nc1nc2ccc(C(=O)c3ccc(F)cc3)cc2[nH]1
inactive: OVCAR-5 ovarian 27.3% | OVCAR-4 ovarian 55.5% | SK-OV-3 ovarian 42.6%
active: RPMI-8226 leukemia -27.1% | OVCAR-8 ovarian 6.47% | OVCAR-3 ovarian -74.4% | HS 578T breast -5.44% | NCI/ADR-RES ovarian -5.09%

O=[N+]([O-])c1ccc(-c2noc(-c3cccs3)n2)cc1
inactive: RPMI-8226 leukemia 96.5% | OVCAR-8 ovarian 86.6% | OVCAR-4 ovarian 71.6% | SK-OV-3 ovarian 95.2% | IGROV1 ovarian 96% | OVCAR-3 ovarian 106% | HS 578T breast 60.3% | NCI/ADR-RES ovarian 82.4%
